# Only some compounds are listed: those with a hit (about 6.8% of all), similar ones and a draw of the others.
# C diff growth: inhibitors of Clostridium difficile growth; Clostridium difficile clinical isolate growth, OD600, 24 h; active compounds read low; 86,000 tested, 0.25% active; growth activity, negative = inhibition, % at 16 µg/mL (by protocol); AID 1259249;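 active means mean growth activity at or below -80% and every replicate also at or below -80%; inconclusive means mean at or below -80% but some replicate above -80%; inactive means mean growth activity above -80%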;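 further: 0% = DMSO wells and -100% = levofloxacin 16 µg/mL wells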
# T cruzi growth-1: T. cruzi proliferation inhibition. T. cruzi beta-gal in NIH3T3, GalScreen luminescence, 90 h. inhibition, % at 8.34 µM. 77,000 tested, 5.9% active;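 active means mean inhibition above about 93%, with at least 55% of replicates each passing it, limit read from the data, passing the limit was not always enough; inconclusive means only one of those two conditions holds; inactive means neither condition holds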
# Pf Dd2 growth: blocks growth of Plasmodium falciparum Dd2 parasites | P. falciparum Dd2 growth, SYBR Green, 72 h; active compounds read low | activity change, % at 10 µM | 94,000 tested, 2.3% active | AID 1159554; in the data active means activity change below about -80%; inconclusive means no clear call, values can overlap the other calls
# T cruzi growth-2: blocks T. cruzi growth in NIH3T3 host cells | T. cruzi beta-gal in NIH3T3, GalScreen luminescence, 90 h | shares compounds with T cruzi growth-1 | inhibition, % at 8.35 µM | AID 651739 | 5,600 tested, 72% active;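 active means mean replicate inhibition above about 95% and at least 55% of replicates individually reaching it, limit read from the data; inconclusive means only one of the two criteria is met; inactive means neither criterion is met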
# T cruzi growth-3: Trypanosoma cruzi proliferation inhibition | shares compounds with T cruzi growth-1 | T. cruzi beta-gal in NIH3T3, GalScreen luminescence, 90 h | inhibition, % at 2.09 µM | 5,600 tested, 21% active | AID 651740;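 active means mean inhibition above about 95%, with at least 55% of replicates also reaching it, limit read from the data; inconclusive means meets just one of the two conditions; inactive means meets neither condition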;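 further: plate controls were neutral control median for no effect and positive control median for full effect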
# NIH3T3 tox: kills mouse NIH/3T3 fibroblasts; shares compounds with T cruzi growth-1; cytotoxicity (signal decrease), % at 8.35 µM; 5,600 tested, 14% active; NIH/3T3 viability, CellTiter-Glo ATP luminescence, 90 h; AID 651742;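 active means mean signal decrease across replicates above about 35% based on untreated-well scatter, with enough replicates individually passing, limit read from the data; inconclusive means no rule stated though some were filed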;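 further: 0% = median of neutral control wells and 100% = median of positive control wells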
# NIH3T3 tox 2: cytotoxicity in mouse NIH/3T3 fibroblasts; shares compounds with T cruzi growth-1; NIH/3T3 viability, CellTiter-Glo ATP luminescence, 90 h; inhibition, % at 24.9 µM; 5,600 tested, 56% active; AID 651744;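 active means mean loss of cell viability signal at or above a set limit, and enough replicates individually reaching it; inconclusive means meets only the mean limit or only the replicate share; inactive means meets neither condition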;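 further: 0% = median of neutral control wells and 100% = median of positive control wells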
# Numbers without * were called inactive; ? = inconclusive; . = no result shown.
SMILES,C diff growth,T cruzi growth-1,Pf Dd2 growth,T cruzi growth-2,T cruzi growth-3,NIH3T3 tox,NIH3T3 tox 2
C[C@@H]1CN([C@@H](C)CO)C(=O)c2cc(C#Cc3ccccn3)cnc2O[C@H]1CN(C)Cc1cncnc1,2,105*,22,102*,35,-13,18
O=C(C[C@@H]1C[C@@H]2c3cc(NC(=O)Nc4ccccc4)ccc3O[C@@H]2[C@H](CO)O1)NCC(F)(F)F,0,8,5,.,.,.,.
O=C(Nc1cc(Cl)cc(Cl)c1)N[C@H]1CC[C@@H](CCNS(=O)(=O)c2cccc(F)c2)O[C@@H]1CO,14,?,6,100*,39,40*,81*
CO[C@H]1CN(C)C(=O)c2cc(NC(=O)c3ccc(-c4ccccc4)cc3)ccc2OC[C@@H](C)NC[C@H]1C,.,.,-78,.,.,.,.
COc1ccc(S(=O)(=O)Nc2ccc3c(c2)C(=O)N([C@@H](C)CO)C[C@@H](C)[C@H](CN(C)CC2CC2)OCCCC[C@H](C)O3)cc1,-6,17,-41,.,.,.,.
C[C@@H]1CN([C@@H](C)CO)C(=O)Cc2cc(NC(=O)CCC(F)(F)F)ccc2O[C@@H]1CN(C)Cc1ccc(Oc2ccccc2)cc1,4,41,-12,.,.,.,.
COc1ccccc1-c1ccc([C@H]2[C@@H](CO)N3CCCCN(C(=O)c4cccnc4)C[C@@H]23)cc1,-2,88,5,.,.,.,.
C[C@@H]1CCCCO[C@H](CN(C)Cc2ccc(Cl)c(Cl)c2)[C@@H](C)CN([C@@H](C)CO)C(=O)c2cc(NC(=O)Nc3cccc4ccccc34)ccc2O1,-12,125*,-90*,101*,116*,18,-3
C[C@@H]1CN([C@@H](C)CO)C(=O)c2cccc(NC(=O)c3ccc(-c4nccs4)cc3)c2O[C@@H]1CN(C)C(=O)Nc1ccc(C(F)(F)F)cc1,.,?,-70,108*,91,26,98*
COc1ccc(NC(=O)Nc2cccc3c2O[C@@H](CN(C)S(=O)(=O)c2ccc(OC)cc2)[C@H](C)CN([C@@H](C)CO)C3=O)cc1,-5,98,-20,.,.,.,.
C/C=C/c1ccc2c(c1)O[C@@H](CN(C)C(=O)c1ccccc1)[C@H](C)CN([C@@H](C)CO)S2(=O)=O,3,.,-30,.,.,.,.
CCC(=O)N(C)C[C@H]1Oc2cc(-c3cccc(F)c3)ccc2S(=O)(=O)N([C@@H](C)CO)C[C@H]1C,-9,75,47,.,.,.,.
CCCN(C)C[C@@H]1Oc2cc(C#CCC3CCCC3)ccc2S(=O)(=O)N([C@@H](C)CO)C[C@H]1C,.,.,-4,.,.,.,.
O=C(c1ccncc1)N1C[C@H]2[C@@H](c3ccccc31)[C@H](CO)N2C(=O)c1ccccc1F,3,2,-1,.,.,.,.
COc1ccccc1-c1ccc([C@@H]2[C@H]3CN(C(=O)c4cccnc4)CCCCN3[C@H]2CO)cc1,-10,35,59,.,.,.,.
CCCN1[C@H](C(=O)NC2CCC2)[C@@H](CO)[C@@H]2Cn3c(ccc(-c4cccnc4)c3=O)[C@@H]21,-7,77,.,.,.,.,.
C[C@H](CO)N1C[C@H](C)[C@@H](CN(C)Cc2ccc(Cl)c(Cl)c2)Oc2ccc(NS(C)(=O)=O)cc2CC1=O,14,?,-13,115*,82,13,100*
C[C@@H]1CN([C@@H](C)CO)C(=O)c2cc(NS(=O)(=O)c3ccc(F)cc3)ccc2O[C@H]1CN(C)Cc1ccc(-c2ccccc2)cc1,16,?,-4,106*,83,8,103*
COCC#Cc1ccc(CC[C@H]2O[C@H]3CC[C@H](CO)O[C@H]3C[C@H]2n2cc(C(C)(C)O)nn2)cc1,10,.,4,.,.,.,.
COc1ccc2c3c([nH]c2c1)[C@@H](CO)N(CC1CC1)CC31CN(S(=O)(=O)c2cccc(F)c2)C1,0,.,-79,.,.,.,.
CCC(=O)N1CC(=O)N2[C@H](CO)[C@@H](c3ccc(-c4ccncc4)cc3)[C@H]2C1,-1,.,-4,.,.,.,.
COc1ccc(CN(C)C[C@H]2Oc3c(NC(=O)C4CC4)cccc3C(=O)N([C@H](C)CO)C[C@@H]2C)cc1,11,34,-37,.,.,.,.
COCCNC(=O)C[C@@H]1CC[C@H]2[C@H](COc3ccc(NC(=O)Nc4ccccc4)cc3C(=O)N2C)O1,-13,7,-6,.,.,.,.
COc1ccccc1-c1cn(CC[C@H]2CC[C@H](NC(=O)CCN3CCCCC3)[C@H](CO)O2)nn1,3,-51,-18,.,.,.,.
O=C(CC1CC1)Nc1ccc2c(c1)[C@@H]1C[C@@H](CC(=O)N3CCCCC3)O[C@H](CO)[C@@H]1O2,0,110*,18,19,-45,-10,2
SMILES,C diff growth,T cruzi growth-1,Pf Dd2 growth,T cruzi growth-2,T cruzi growth-3,NIH3T3 tox,NIH3T3 tox 2
COCC#Cc1ccc2c(c1)O[C@H](CN(C)Cc1ccccc1F)[C@H](C)CN([C@H](C)CO)S2(=O)=O,-1,-1,-46,.,.,.,.
COc1ccccc1-c1ccc([C@H]2[C@@H](CO)N3CCCCN(C(=O)c4ccncc4)C[C@H]23)cc1,-7,48,13,.,.,.,.
O=C(CCN1CCCCC1)NCC[C@H]1CC[C@H](NC(=O)C2CCCCC2)[C@H](CO)O1,-2,.,22,.,.,.,.
C[C@H](CO)N1C[C@H](C)[C@H](CN(C)Cc2ccc3c(c2)OCO3)Oc2ccc(NC(=O)c3ccncc3)cc2C1=O,0,-3,8,.,.,.,.
C/C=C/c1ccc2c(c1)O[C@@H](CN(C)C(C)=O)[C@H](C)CN([C@H](C)CO)S2(=O)=O,-1,.,0,.,.,.,.
C[C@@H]1CN([C@H](C)CO)C(=O)c2cccc(N(C)C)c2O[C@H]1CN(C)Cc1ccc(C(F)(F)F)cc1,2,101*,-28,51,12,-3,103*
O=C([C@@H]1[C@@H](CO)[C@@H]2Cn3c(ccc(C4=CCCC4)c3=O)[C@@H]2N1Cc1nccs1)N1CCOCC1,7,-6,.,.,.,.,.
CN(C)CC(=O)N1[C@H](C#N)[C@H](c2ccc(C#CC3CCCC3)cc2)[C@H]1CO,-3,99*,-30,96*,66,-9,106*
